About 83,000 compounds went through this panel and 20% of them were active in at least one assay; those are over-represented in the sample as a whole.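 Testing used 96-well plates and a 48-hour single-concentration exposure. Example: -40 means 40% of the starting cells died.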 Values without a mark were called inactive. Activity calls are given as the source filed them. How the source made its calls: active means growth percent below 10; inactive means the rest.

The text below walks through data of PubChem BioAssay (NCI).

Test in all cases: NCI-60 one-dose screen, 48 h (100 = growth as untreated, 0 = no growth, -100 = all killed)
What all share (details): 10 µM unless noted

For experiment [1], the system named is NCI-H226 lung.
In experiment [2] the test system is NCI-H322M lung.
Experiment [3] relates to HOP-62 NSCLC.
In experiment [4] the test system is NCI-H460 lung.
Experiment [5] concerns HOP-92 NSCLC.
For experiment [6], the system named is NCI-H522 lung.
For experiment [7], the system named is A549/ATCC NSCLC.
Experiment [8] has as its system 786-0 renal.
The test system of experiment [9] is COLO 205 colon.
In experiment [10] the test system is DU-145 prostate.

Take `O=C(Nc1nc2ccc(O)cc2s1)c1cccc(C(F)(F)F)c1`: the growth in experiment [1] is 84.2%; in experiment [2], 84.3%; in [3] it was 88.6%; in [4], 56.7%; in experiment [5], 69%; in experiment [6], 35.6%. For the same compound, the growth in experiment [7] was 57%; in experiment [8], 77.1%; in experiment [9] it was 107%; in [10] it was 65.9%.

`CCOC(=O)c1c(Nc2ccccc2)nn2c(N)c(C#N)c(-c3ccccc3)nc12`: the growth in [1] was 83.3%; in [2], 94.8%; in [3], 97.7%; in experiment [4], 93.2%; in experiment [5], 81.8%; in experiment [6] it was 89.7%. Further, the growth in experiment [7] was 97%; in experiment [8] it was 79.5%; in experiment [9] it was 87.4%; in experiment [10], 81.1%.

On to `Cc1[nH]nc2ncc(C#Cc3cncc(C(=O)Nc4ccc(CN5CCN(C)CC5)c(C(F)(F)F)c4)c3)cc12`, for which the growth in experiment [1] was 3.71% (active); in experiment [2] it was 44.3%; in experiment [3], 28.9%; in experiment [4], 10.7%; in [5], -23% (active); in experiment [6], 47.8%. For the same compound, the growth in experiment [7] was 23.9%; in experiment [8] it was 43.1%; in experiment [9], -25.6% (active); in [10] it was 36.4%.

On to `COc1ccc(-c2nc3ccc(-c4nnc(SCC(=O)Nc5ccc(C(=O)/C=C/c6ccccc6)cc5)o4)cc3[nH]2)cc1OC`, for which the growth in experiment [1] was 98.2%; in [2], 102%; in experiment [3], 101%; in experiment [4], 106%; in experiment [5] it was 98.4%; in experiment [6], 98.4%. For the same compound, the growth was 102% in [7], 99.3% in experiment [8], 115% in experiment [9] and 107% in experiment [10].

For `C=CCn1c(SCC(=O)c2ccc(Br)cc2)nnc1-c1c[nH]c2ccccc12`, the growth in [1] was 90.1%; in experiment [2] it was 99.5%; in [3] it was 103%; in [4], 106%; in [5], 91.4%; in experiment [6], 96.3%. Besides, the growth was 103% in experiment [7], 98.6% in [8], 108% in experiment [9] and 106% in [10].

As to `COc1ccc(-c2nc3ccc(-c4nnc(SCC(=O)Nc5ccc(C(=O)/C=C/c6ccc(Cl)cc6)cc5)o4)cc3[nH]2)cc1OC`, the growth in experiment [1] was 98.5%; in experiment [2] it was 95.8%; in experiment [3] it was 103%; in [4], 103%; in experiment [5] it was 105%; in experiment [6], 98.4%. Also, the growth in experiment [7] was 103%; in experiment [8] it was 103%; in [9] it was 116%; in experiment [10] it was 109%.

In the case of `Cc1cc(C(=O)Nc2sc3c(c2C(N)=O)CCC(=O)C3)ccc1OCCN1CCCCC1`, the growth in experiment [1] is 109%; in experiment [2], 111%; in [3] it was 119%; in [4], 99.4%; in experiment [5], 113%; in [6], 90.8%. In addition, the growth is 81.1% in [7], 111% in experiment [8], 106% in experiment [9] and 99.2% in experiment [10].

For the compound `O=C(CCN1C(=O)/C(=C/c2ccccc2F)SC1=S)N1CCOCC1`, the growth was 105% in experiment [1]; 80.5% in experiment [2]; 117% in experiment [3]; 90.7% in [4]; 133% in experiment [5]; 41.4% in experiment [6]. Moreover, the growth in experiment [7] was 102%; in experiment [8] it was 77.4%; in [9], 108%; in experiment [10] it was 57.5%.

Turning to `Cc1cccc(/C=C/c2nn3c(-c4ccco4)nnc3s2)c1`, the growth in experiment [1] is 96.5%; in experiment [2] it was 94.4%; in experiment [3] it was 100%; in [4] it was 102%; in [5], 119%; in experiment [6] it was 95.2%. In addition, the growth in experiment [7] was 95.3%; in [8] it was 97.6%; in experiment [9], 107%; in experiment [10], 105%.

As to `Clc1ccc2c(NCCCn3ccnc3)c3oc4ccc(Cl)cc4c3nc2c1`, the growth was 57.8% in [1]; 71% in experiment [2]; 66.6% in experiment [3]; 11.1% in experiment [4]; 57.4% in experiment [5]; 82.9% in experiment [6]. For the same compound, the growth in experiment [7] is 89.2%; in experiment [8], 41.6%; in experiment [9], 96.5%; in experiment [10] it was 92%.

`Nc1nc(N)c2c(n1)NC(c1ccc(F)cc1)CC(c1ccc(Nc3nc(NCCO)nc(Nc4ccc(Cl)cc4)n3)cc1)=N2` (stereo not given): the growth is 22.2% in [1]; 29.1% in [2]; 68.1% in experiment [3]; -54.5% (active) in experiment [4]; -65.5% (active) in [5]; -18.4% (active) in experiment [6]. Further, the growth is 57% in experiment [7], -71.1% (active) in [8], 28.4% in experiment [9] and 12.2% in [10].

With `COc1cc(/C=C/C(=O)c2cc(OC)c(OC)c(OC)c2)ccc1OCc1ccc(F)cc1`, the growth is 49.5% in experiment [1]; 49.7% in experiment [2]; 36.2% in experiment [3]; 54% in experiment [4]; 44.7% in experiment [5]; 56.4% in experiment [6]. Further, the growth is 51.2% in [7], 62.8% in experiment [8], 70% in experiment [9] and 58.3% in [10].

For `Clc1ccc2oc3c(OCCCn4ccnc4)c4ccccc4nc3c2c1`, the growth is 88.5% in experiment [1]; 73.2% in [2]; 87.4% in [3]; 32.6% in experiment [4]; 53% in [5]; 44% in [6]. In addition, the growth in experiment [7] was 62%; in [8] it was 46.5%; in experiment [9], 36%; in [10], 64.1%.
